Tb PYK inh – qHTS of Trypanosoma Brucei Inhibitors; pyruvate kinase (Trypanosoma brucei), Q57TT1; TbPYK enzyme, Kinase-Glo Plus ATP luminescence, 45 min; Potency, µM (series often up to 76.8 µM), inactives show at the top dose activity, negative = inhibition, hits mostly inhibitors; 410,000 tested, 0.12% active; AID 624173, 2012; also: nearly all actives have a fitted effect of over 50% in size
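Enzyme and substrate buffer are dispensed first and compound is pin-transferred. ADP at 130 uM final then starts the reaction, which runs 45 min at room temperature. Detection reagent is added for 10 min before luminescence is imaged.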
FBPA Giardia inh – qHTS Assay for Inhibitors of Fructose-1,6-bisphosphate Aldolase from Giardia Lamblia | purified Giardia FBPA | 290,000 tested, 0.71% active | A8B2U2 | AID 2451, 2010 | Potency, µM (top dose mostly 59.6 µM), without a hit: top-dose activity, negative = inhibition, hits mostly inhibitors; also: nearly all actives have a fitted effect of over 55% in size
Target sequence (A8B2U2 whole entry, looked up): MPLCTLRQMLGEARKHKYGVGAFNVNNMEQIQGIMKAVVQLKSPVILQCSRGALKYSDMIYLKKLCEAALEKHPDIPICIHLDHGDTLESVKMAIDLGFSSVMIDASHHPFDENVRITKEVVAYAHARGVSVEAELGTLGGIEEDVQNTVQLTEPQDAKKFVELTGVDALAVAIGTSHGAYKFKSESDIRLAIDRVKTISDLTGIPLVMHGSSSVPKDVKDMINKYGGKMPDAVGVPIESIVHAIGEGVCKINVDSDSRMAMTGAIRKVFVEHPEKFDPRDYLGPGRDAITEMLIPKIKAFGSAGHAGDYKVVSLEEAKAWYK
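40 nM FBPA preincubated 10 min at RT with compound (up to 57.5 uM final), then substrate plus GAPDH/TPI/NAD/arsenate coupling and diaphorase/resazurin added. Fluorescence read after 20 min at RT, 525/598 nm.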
Sm TGR block – qHTS Assay for the Inhibitors of Schistosoma Mansoni Peroxiredoxins; 360,000 tested, 3% active; purified TGR, DTNB reduction, TNB absorbance 405 nm; Potency, µM (titrated, usually from 114 µM), for the others: at the top dose activity change, negative = inhibition, usual class: inhibitors; also: nearly all actives have a fitted effect of over 60% in size
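Kinetic colorimetric format: TGR-catalysed, NADPH-driven DTNB reduction monitored via TNB absorbance. Enzyme dispensed at 20 nM; compound exposure 15 min at room temperature before reaction start.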
LmPK inh – qHTS Assay for Inhibitors of Leishmania Mexicana Pyruvate Kinase (LmPK); Potency, µM (titrated, usually from 57.5 µM), for inactives: at the highest dose activity change, negative = inhibition, actives largely listed as inhibitors; AID 1721, 2009; purified LmPK, Kinase-Glo ATP luminescence, 1 h; Q27686; 290,000 tested, 0.37% active
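Purified LmPK (0.1 nM) with 0.5 mM PEP and 0.1 mM ADP in imidazole buffer pH 7.2 with MgCl2/KCl, 1 h at room temperature. ATP formed was read by luciferase luminescence and normalized to no-enzyme and uninhibited controls.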
RE007 growth inh – qHTS Assay for Inhibitors of the HIV-1 protein Vpr; S. pombe RE007 Vpr strain, BacTiter-Glo ATP luminescence, 24 h; 360,000 tested, 0.21% active; Potency, µM (highest dose often 92.2 µM), for the others: at the highest dose activity change, negative = less growth, most hits filed as inhibitors; AID 651644, 2012; active = well fitted falling curve with a large enough effect; inconclusive = small, poorly fitted or top-dose-only effect; inactive = no such curve, though single readings can be large or run the other way; also: nearly all actives have a fitted effect of over 50% in size
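Fission yeast strain RE007, carrying one chromosomally integrated HIV-1 vpr copy, was seeded at OD 0.01 in PMG+AL medium with 23 nL pinned compound. After 24 h at 30 °C and 99% humidity, viability was read by BacTiter-Glo luminescence.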
Active calls of the source: *; u = inconclusive; x = no result shown; [ ] = dose if it differs, or a comment. Only some compounds are listed: those with a hit (about 3.3% of all), similar ones and a draw of the others. Unless noted, calls follow the shape of the dose curve; as a rule, active = well fitted curve in the direction sought with a large enough effect; inconclusive = small, poorly fitted or top-dose-only effect, or another doubt; inactive = no such curve, though single readings can be large; an effect the other way counts as inactive or inconclusive. % is scaled to controls: 0 for no effect and ±100 for the full control effect; potency is read from the fitted curve at half-maximal effect.

SMILES	Tb PYK inh	FBPA Giardia inh	Sm TGR block	LmPK inh	RE007 growth inh
Cc1cc2c(NC(=O)Nc3ccccc3)cccc2nn1	3%	5µM*	u	4%	3%
CCC(C)C(NC(=O)CCC(=O)OCC(=O)[C@@]1(O)CCC2[C@@H]3CCC4=CC(=O)C=C[C@]4(C)C3[C@@H](O)C[C@@]21C)C(=O)O (stereo partly specified)	1%	2%	-24%	0%	6%
Clc1ccc(CN2CC[C@H]3C=CCc4cccc(c43)C2)cc1	-3%	x	-2%	x	0%
COc1ccc(NC(=O)C(Cl)=C(Cl)Cl)cn1	3%	-12%	1%	4%	0%
CC(C)Cn1c(-c2ccco2)csc1=Nc1cccnc1	-7%	-10%	56µM*	5%	0%
CCCn1cnc2c(N)c(C)c(C)cc21	9%	1%	-16%	-1%	7%
O=C(O)[C@@H]1Cc2ccccc2N1	-6%	-18%	56µM*	0%	9%
O=S1(=O)CC(N2CCN(CCO)CC2)CN1Cc1ccc(F)cc1 (stereo unspecified)	6%	x	x	x	-2%
COc1ccc(N2C(=O)[C@@H]3C(c4cccnc4)=NO[C@@H]3C2=O)cc1	-7%	-12%	7.1µM*	10%	-29%
CCOc1ccc(CN(C)CCc2ccccn2)cc1	1%	u	3%	-1%	-19%
Cc1ccc(N=Cc2cc(Cc3ccccc3Cl)cc([N+](=O)[O-])c2O)c(O)c1	-3%	u	11µM*	-5%	-27%
Cc1c(C(=O)OCc2ccccc2)[nH]c2c1C(=O)CC(c1ccc(N(C)C)cc1)C2 (stereo unspecified)	6%	x	-3%	x	x
Cc1ccc(S(=O)(=O)Nc2ccc(NS(=O)(=O)c3ccc(C)cc3)c3ncccc23)cc1	x	-11%	x	x	x
O=[N+]([O-])c1ccc(Cl)cc1Sc1nc2ccccc2o1	0%	0%	-12%	-1%	0%
CCc1ccc(-c2cn3nc(-c4ccccc4)cnc3n2)cc1	-2%	5%	-31%	-12%	-3%
Cc1cc(-c2nnc(SCC(=O)Nc3ccccc3C(F)(F)F)n2N)n[nH]1	-19%	7%	-7%	2%	17%
CCn1c(C)cs/c1=N\S(=O)(=O)c1ccccc1	2%	x	4%	x	-1%
O=C(C1=C[C@H](c2ccc(Br)cc2)C[C@H](OCCCCO)O1)N1CCN(Cc2ccccc2)CC1	4%	-5%	35µM*	7%	1%
Cc1ccc(-c2nc3c(c(SCC(=O)N4CCOCC4)n2)Cc2c(CO)cnc(C)c2O3)cc1	-1%	-13%	35µM*	8%	10%
Cc1nc(-c2ccccc2)sc1-c1n[nH]c(=S)n1C	u	15%	8%	-11%	5%
Cc1c(NC(=O)CN(c2ccccc2)S(=O)(=O)c2ccc(F)cc2)c(=O)n(-c2ccccc2)n1C	-9%	x	25%	1%	-10%
O=C(NCc1ccco1)c1cc2ccc(O)cc2oc1=O	u	0%	u	14µM*	35µM*
COc1ccc(-c2ccc(CCC(=O)O)n2-c2ccc(Cl)cc2C)cc1	-12%	x	40µM*	x	x
Cc1c(Cl)cccc1NC(=O)Cn1c(CCC(=O)O)ccc1-c1cccs1	-11%	x	-26%	x	x
COc1cc(NC(=O)c2ccccc2)c(OC)cc1NC(=O)Cc1cccs1	2%	-18%	-17%	-4%	1%
SMILES	Tb PYK inh	FBPA Giardia inh	Sm TGR block	LmPK inh	RE007 growth inh
CC(C)c1ccc2c(c1)C(N1CCNCC1)Cc1ccc(F)cc1S2 (stereo unspecified)	1%	x	x	x	0%
O=C(NC1CCCCC1)c1nn2c(C(F)(F)F)cc(-c3ccco3)nc2c1Br	-2%	-3%	25µM*	-3%	9%
O=C(c1ccc(Cl)cc1)N1CCN(CCc2ccncc2)CC1	4%	x	-27%	x	x
O=c1c2ccccc2sn1-c1ccccc1	u	u	6%	u	8.9µM*
Cc1cc(O)c(C(c2ccc(F)cc2)N2CCCCC2)c(=O)n1Cc1ccco1 (stereo unspecified)	1%	x	20µM*	x	x
CN(C(=O)COC(=O)c1ccc2ccccc2n1)C1CCCCC1	25%	x	x	x	1%
N#Cc1sc2nc(C3CC3)cc(-c3ccccc3)c2c1N	-2%	1%	9%	-1%	-4%
Cc1ccc(C(=O)NCc2ccco2)cc1Br	0%	-1%	45µM*	-3%	-23%
Cc1cc(Cl)c(S(=O)(=O)N2CCN(c3cccc(C)c3C)CC2)cc1OCC(N)=O	x	-1%	3%	15%	-7%[3.69 µM]
CCOC(=O)C(N)CSC1CC(=O)N(c2ccc(OCC)cc2)C1=O (stereo unspecified)	3%	u	45µM*	1%	u
CCOc1ccc(/C=N/NC(=O)CCC(=O)Nc2ccc(F)cc2)cc1	-13%	6%	14%	-6%	16%
Cc1cc(C)nc(SCC(=O)NCc2ccco2)n1	3%	-13%	56µM*	17%	-3%
N/C(=N\N=C\c1cccc([N+](=O)[O-])c1)c1nonc1N	1%	8%	0%	2%	-1%
Cc1cc(C)cc(NC(=O)CCc2ccc(C)o2)c1	-7%	x	-15%	2%	-8%
O=[N+]([O-])C1=CC=C2C(=NC3(CCCCC3)N2O)C1=NCCc1ccccc1	-20%	u	45µM*	6%	6%
O=C1C2C3C=CC(C4CC34)C2C(=O)N1Cc1ccco1 (stereo unspecified)	-3%	5%	50µM*	-4%	1%
O=C1c2ccccc2NC(c2ccc(Br)o2)N1O (stereo unspecified)	2%	x	11µM*	x	x
COc1ccc(/C(C)=N/Nc2ccc(F)cc2F)c(O)c1	-5%	-3%	-25%	-1%	4%
Cc1ccc(N2CC(c3nc4ccccc4n3C)CC2=O)cc1 (stereo unspecified)	2%	0%	16%	2%	9%
Cc1ccc(NNS(=O)(=O)c2ccc(C)cc2)cc1	u	x	7.9µM*	34%	32µM*
NC(=O)CSCc1cccc(Br)c1	3%	-4%	2%	8%	-4%

Compound activity as filed in PubChem BioAssay.
